The panel holds about 79,000 compounds, 15% with a hit somewhere; the sample as a whole holds those more often. A number with no mark means an inactive call. The source made the active and inactive calls. Rule as the data show it: active = growth inhibition above about 70%; inactive = the rest.
Assay: NCI Yeast Anticancer Drug Screen. Data for the mlh1 rad18 strain (AID 175)
Settings: S. cerevisiae mlh1 rad18 strain growth inhibition; at 50.0 µM (retest, dose inferred, filed as 5.0); active compounds read high
Outline: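 In this whole-cell yeast screen, a strain with altered DNA damage repair is challenged with compound, and its growth is measured against matched vehicle-treated controls.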

Compound | growth inhibition
CCOP(=O)(OCC)/C(C#N)=C/c1ccc(Oc2ccccc2)cc1 | 97% (active)
CC(=O)Nc1ccc(S(=O)(=O)/N=C2\C=CC(=O)c3ccccc32)cc1 | 16%
CCCC#CCCOC(=O)c1cc([N+](=O)[O-])cc([N+](=O)[O-])c1 | 98% (active)
COc1cccc2c1OC(c1ccc(Cl)cc1)C([N+](=O)[O-])=C2 (stereo not given) | 95% (active)
c1ccc(-n2c3ccccc3c3ccccc32)cc1 | 11%
CCOC(=O)C(NC(C)=O)[CH](c1ccccc1)[Sn]([c]1ccccc1)([c]1ccccc1)[c]1ccccc1 (stereo not given) | 95% (active)
C/C(CCn1[nH]c(=O)ccc1=O)=N\Nc1ccc([N+](=O)[O-])cc1[N+](=O)[O-] | 98% (active)
N#CC(O)C(Br)(Br)Br (stereo not given) | 72% (active)
COc1ccc(N)c([N+](=O)[O-])c1 | 31%
CC(C)O[C@H]1N(C2CC(N=[N+]=[N-])C(CO)O2)C(=O)NC(=O)[C@]1(C)Br (stereo not given in full) | 63%
COc1ccc(C(=O)C2C(=O)C(=O)OC2C2OC(=O)C(=O)C2C(=O)c2ccc(OC)cc2)cc1 (stereo not given) | -1%
O=[N+]([O-])c1c(Cl)c(Cl)c(O)c(Cl)c1Cl | 89% (active)
Cc1ccc(C)c(NC(=O)CCC(=O)CC(=O)c2ccncc2)c1 | -1%
CC(C)CCCC(C)C1CCC2C3CC=C4CC(OC(=O)Nc5ccc(S(=O)(=O)c6ccc(F)cc6)cc5)CCC4(C)C3CCC12C (stereo not given) | -6%
COc1ccc(/C=C(/NC(=O)c2ccccc2)C(=O)Nc2ccccc2)cc1OC | -11%
C=C(Br)CN(CC(=C)Br)C(C)=O | 21%
CCN(C(C)=O)c1ccc2c(c1)Cc1ccccc1-2 | 97% (active)
NN(c1ccccc1)c1cccc2ccccc12 | 96% (active)
C#CCN1CCN(C(=S)N/N=C(\C)c2ccccn2)CC1 | 100% (active)
CC(C)OC(=O)C1C=CCc2c(O)ccc(O)c21 (stereo not given) | 35%

Compound | growth inhibition
CC(=O)C1C(=O)C=C(C)OC1=O (stereo not given) | 23%
CCOC(=O)c1[nH]n(-c2ccccc2)c(=O)c1/C=N/C(=S)N=Nc1c(O)[nH]c2ccccc12 | -2%
N#Cc1c(Cl)nnc(-c2ccccc2)c1-c1ccccc1 | 91% (active)
CC(=O)Oc1c(O)c2ccccc2c2ccccc12 | 92% (active)
Cc1cccnc1NC(=S)Nc1ccccc1Cl | 99% (active)
CCOC(=O)/C(=C\c1cccc(OC)c1)C(C)=O | 95% (active)
c1ccc(C(c2ccccc2)c2ccc3ccccc3n2)cc1 | 80% (active)
O=c1cc(CSc2ccc(Cl)cc2)occ1O | 51%
COc1cc(NCCCCCNC2CCCCC2)c2ncccc2c1 | 27%
CC(=O)OCc1ccc([N+](=O)[O-])o1 | 86% (active)
O=C(O)Cc1cccc2cc3c(ccc4ccccc43)cc12 | 44%
Cc1cccc(N2C(=O)c3ccccc3C2(c2ccccc2)N2CCCCC2)c1 (stereo not given) | -9%
O=C(/C=C/c1ccccc1)CCN1CCOCC1 | 99% (active)
C=CCCCCCCCCC(=O)CCCCCCCCC=C | 1%
Cc1ccc(O)c(C(C)c2ccccc2)c1 (stereo not given) | 98% (active)
COC(=O)c1nc(N)nc(C(=O)OC)c1C(=O)c1ccccc1 | -5%
Cc1ccc(S(=O)(=O)Oc2ccc(C(C)(C)C)cc2Cl)cc1 | 0%
CCCCCCCCCCCCCCC[N+]1(CC)CCCCC1 | 99% (active)
CC12CCC(=O)C=C1C=CC1C2CCC2(C)C1CCC21CCC(=O)O1 (stereo not given) | 99% (active)
CC(C)N(C(=O)C12C3C4C1C1C2C3C41I)C(C)C (stereo not given) | 20%

Same assay, conditions: S. cerevisiae mlh1 rad18 strain growth inhibition; at 50.0 µM; active compounds read high

Compound | growth inhibition
CCOP(=O)(OCC)/C(C#N)=C/c1ccc(Oc2ccccc2)cc1 | 89.8% (active)
CC(=O)Nc1ccc(S(=O)(=O)/N=C2\C=CC(=O)c3ccccc32)cc1 | 80% (active)
CCCC#CCCOC(=O)c1cc([N+](=O)[O-])cc([N+](=O)[O-])c1 | 98.5% (active)
COc1cccc2c1OC(c1ccc(Cl)cc1)C([N+](=O)[O-])=C2 (stereo not given) | 84% (active)
c1ccc(-n2c3ccccc3c3ccccc32)cc1 | 84.5% (active)
CCOC(=O)C(NC(C)=O)[CH](c1ccccc1)[Sn]([c]1ccccc1)([c]1ccccc1)[c]1ccccc1 (stereo not given) | 96.7% (active)
C/C(CCn1[nH]c(=O)ccc1=O)=N\Nc1ccc([N+](=O)[O-])cc1[N+](=O)[O-] | 73.2% (active)
N#CC(O)C(Br)(Br)Br (stereo not given) | 86% (active)
COc1ccc(N)c([N+](=O)[O-])c1 | 27.9%
CC(C)O[C@H]1N(C2CC(N=[N+]=[N-])C(CO)O2)C(=O)NC(=O)[C@]1(C)Br (stereo not given in full) | 91.1% (active)
COc1ccc(C(=O)C2C(=O)C(=O)OC2C2OC(=O)C(=O)C2C(=O)c2ccc(OC)cc2)cc1 (stereo not given) | -15.7%
O=[N+]([O-])c1c(Cl)c(Cl)c(O)c(Cl)c1Cl | 70.8% (active)
Cc1ccc(C)c(NC(=O)CCC(=O)CC(=O)c2ccncc2)c1 | 24.1%
CC(C)CCCC(C)C1CCC2C3CC=C4CC(OC(=O)Nc5ccc(S(=O)(=O)c6ccc(F)cc6)cc5)CCC4(C)C3CCC12C (stereo not given) | 96.4% (active)
COc1ccc(/C=C(/NC(=O)c2ccccc2)C(=O)Nc2ccccc2)cc1OC | 29.3%
C=C(Br)CN(CC(=C)Br)C(C)=O | -53.9%
CCN(C(C)=O)c1ccc2c(c1)Cc1ccccc1-2 | 96.8% (active)
NN(c1ccccc1)c1cccc2ccccc12 | 25.1%
C#CCN1CCN(C(=S)N/N=C(\C)c2ccccn2)CC1 | 99.3% (active)
CC(C)OC(=O)C1C=CCc2c(O)ccc(O)c21 (stereo not given) | 86.2% (active)

Compound | growth inhibition
CC(=O)C1C(=O)C=C(C)OC1=O (stereo not given) | 70.7% (active)
CCOC(=O)c1[nH]n(-c2ccccc2)c(=O)c1/C=N/C(=S)N=Nc1c(O)[nH]c2ccccc12 | -35.7%
N#Cc1c(Cl)nnc(-c2ccccc2)c1-c1ccccc1 | 93.6% (active)
CC(=O)Oc1c(O)c2ccccc2c2ccccc12 | 98.9% (active)
Cc1cccnc1NC(=S)Nc1ccccc1Cl | 89.5% (active)
CCOC(=O)/C(=C\c1cccc(OC)c1)C(C)=O | 88.3% (active)
c1ccc(C(c2ccccc2)c2ccc3ccccc3n2)cc1 | 37.5%
O=c1cc(CSc2ccc(Cl)cc2)occ1O | 55%
COc1cc(NCCCCCNC2CCCCC2)c2ncccc2c1 | 74.2% (active)
CC(=O)OCc1ccc([N+](=O)[O-])o1 | 98% (active)
O=C(O)Cc1cccc2cc3c(ccc4ccccc43)cc12 | 96.7% (active)
Cc1cccc(N2C(=O)c3ccccc3C2(c2ccccc2)N2CCCCC2)c1 (stereo not given) | 58.5%
O=C(/C=C/c1ccccc1)CCN1CCOCC1 | 84.7% (active)
C=CCCCCCCCCC(=O)CCCCCCCCC=C | 5.75%
Cc1ccc(O)c(C(C)c2ccccc2)c1 (stereo not given) | 99.1% (active)
COC(=O)c1nc(N)nc(C(=O)OC)c1C(=O)c1ccccc1 | 0%
Cc1ccc(S(=O)(=O)Oc2ccc(C(C)(C)C)cc2Cl)cc1 | 14.4%
CCCCCCCCCCCCCCC[N+]1(CC)CCCCC1 | 89.2% (active)
CC12CCC(=O)C=C1C=CC1C2CCC2(C)C1CCC21CCC(=O)O1 (stereo not given) | 72.8% (active)
CC(C)N(C(=O)C12C3C4C1C1C2C3C41I)C(C)C (stereo not given) | 73.5% (active)
